Experimental data reported in PubChem BioAssay (Tox21).
Results filed as inconclusive are left out. The source made the active and inactive calls. Unless noted, the call rests on the fitted dose curve; in most records, active means well fitted curve in the direction sought with a large enough effect in the repeat runs; inconclusive means weak or mixed curves; inactive means no such curve, though single readings can be large; an effect the other way counts as inactive or inconclusive.

Columns and labels:
[1] = molecular target: Peroxisome proliferator-activated receptor delta (Homo sapiens) (UniProt Q03181); assay: qHTS assay to identify small molecule agonists of the peroxisome proliferator-activated receptor delta (PPARd) signaling pathway (AID 743212; calls by dose curve)
Procedure, shortened: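 A PPARd-bla HEK293H line with beta-lactamase under an Upstream Activator Sequence is treated with compounds at 37 C. Substrate loading for 2 h at room temperature precedes the fluorescence measurement.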

[2] = qHTS assay to identify small molecule antagonists of the peroxisome proliferator-activated receptor delta (PPARd) signaling pathway - cell viability counter screen (AID 743213); further: nearly all actives have a fitted effect of over 50% in size
Procedure, shortened: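 Luminescence from CellTiter-Glo, added after the bla read and incubated 30 min at room temperature, gives viability of HEK293H PPARd-bla cells exposed to compounds for 17 h at 37 C with 300 nM L165041.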

[3] = molecular target: Peroxisome proliferator-activated receptor delta (Homo sapiens) (UniProt Q03181); assay: qHTS assay to identify small molecule antagonists of the peroxisome proliferator-activated receptor delta (PPARd) signaling pathway (AID 743215; active means well fitted inhibition curve with a large enough effect in the signal ratio in the repeat runs, not every such curve was filed as active; the % refers to the signal ratio;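 further: cells stimulated with agonist L165041 at 300 nM final during compound exposure; series mostly up to about 62 µM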)
Procedure, shortened: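 HEK293H UAS-bla, PPARd; agonist L165041 300 nM final with cpd in DMSO; 37 C 17 h; FRET substrate, RT 2 h; fluorescence intensity.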

[4] = molecular target: Bile acid receptor (Homo sapiens) (UniProt Q96RI1); assay: qHTS assay to identify small molecule antagonists of the farnesoid-X-receptor (FXR) signaling pathway (AID 743217; active means well fitted inhibition curve with a large enough effect in the signal ratio in the repeat runs, not every such curve was filed as active; the % refers to the signal ratio)
Procedure, shortened: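 GeneBLAzer FXR-UAS-bla HEK 293T, CDCA-stimulated (50 uM final). Compound treatment 16 h, 37 °C. Detection: beta-lactamase cleavage of B/G FRET substrate, fluorescence.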

[5] = qHTS assay to identify small molecule agonists of the farnesoid-X-receptor (FXR) signaling pathway - cell viability counter screen (AID 743218); further: nearly all actives have a fitted effect of over 45% in size
Procedure, shortened: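 Parallel cytotoxicity test: compound-treated (16 h, 37 C) HEK 293T FXR-bla reporter cells were lysed with CellTiter-Glo and luminescence recorded.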

[6] = molecular target: Bile acid receptor (Homo sapiens) (UniProt Q96RI1); assay: qHTS assay to identify small molecule agonists of the farnesoid-X-receptor (FXR) signaling pathway (AID 743220; active means well fitted activation curve with a large enough effect in the signal ratio in the repeat runs, not every such curve was filed as active; the % refers to the signal ratio)
Procedure, shortened: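 Beta-lactamase reporter under UAS control in GeneBLAzer FXR HEK 293T cells (5000/well) measured with LiveBLAzer FRET substrate after 2 h at room temperature. Compound exposure lasted 16 h at 37C.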

[7] = qHTS assay to identify small molecule antagonists of the farnesoid-X-receptor (FXR) signaling pathway - cell viability counter screen (AID 743221; active means well fitted cell-killing curve with a large enough effect in the repeat runs, not every such curve was filed as active; further: nearly all actives have a fitted effect of over 50% in size)
Procedure, shortened: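 Compound effects on cell number were measured as CellTiter-Glo luminescence in HEK 293T cells expressing FXR-UAS-bla, after 16 h at 37 C with 50 uM CDCA (final).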

[8] = molecular target: Vitamin D3 receptor (Homo sapiens) (UniProt P11473); assay: qHTS assay to identify small molecule antagonists of the vitamin D receptor (VDR) signaling pathway (AID 743223; active means well fitted inhibition curve with a large enough effect in the signal ratio in the repeat runs, not every such curve was filed as active; the % refers to the signal ratio)
Procedure, shortened: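 Beta-lactamase activity in VDR-bla cells is measured by FRET substrate fluorescence (2 h, room temperature) after cells spend 16 h at 37C with test compound and 3 nM final 1alpha,25-dihydroxyvitamin D3.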

[9] = qHTS assay to identify small molecule agonists of the vitamin D receptor (VDR) signaling pathway - cell viability counter screen (AID 743224); further: series mostly up to about 63 µM; nearly all actives have a fitted effect of over 50% in size
Procedure, shortened: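 Plated VDR-bla cells (4 h, 37C) received compound, incubated 16 h, then LiveBLAzer substrate 2 h RT; CellTiter-Glo added afterwards, luminescence read at 30 min.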

[10] = molecular target: Vitamin D3 receptor (Homo sapiens) (UniProt P11473); assay: qHTS assay to identify small molecule agonists of the vitamin D receptor (VDR) signaling pathway (AID 743222; calls by dose curve)
Procedure, shortened: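 In VDR-bla cells, compound-induced beta-lactamase expression is quantified by FRET substrate fluorescence. Treatment lasts 16 h at 37C; substrate develops 2 h at room temperature.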

Measured: Potency

Chain of Peroxisome proliferator-activated receptor delta (Homo sapiens) (Q03181 whole entry, looked up): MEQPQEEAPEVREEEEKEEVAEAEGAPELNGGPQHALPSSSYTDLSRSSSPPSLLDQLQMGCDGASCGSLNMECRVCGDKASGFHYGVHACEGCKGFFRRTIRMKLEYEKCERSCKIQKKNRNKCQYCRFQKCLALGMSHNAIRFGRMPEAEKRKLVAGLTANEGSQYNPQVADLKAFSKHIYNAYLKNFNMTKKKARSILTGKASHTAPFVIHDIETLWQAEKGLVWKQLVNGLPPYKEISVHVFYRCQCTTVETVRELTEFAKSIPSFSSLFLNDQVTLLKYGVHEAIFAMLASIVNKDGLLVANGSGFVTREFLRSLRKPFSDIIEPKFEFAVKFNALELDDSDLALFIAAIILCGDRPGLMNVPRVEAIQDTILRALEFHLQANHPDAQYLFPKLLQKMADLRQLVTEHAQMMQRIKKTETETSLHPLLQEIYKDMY
Chain of Bile acid receptor (Homo sapiens) (Q96RI1 whole entry, looked up): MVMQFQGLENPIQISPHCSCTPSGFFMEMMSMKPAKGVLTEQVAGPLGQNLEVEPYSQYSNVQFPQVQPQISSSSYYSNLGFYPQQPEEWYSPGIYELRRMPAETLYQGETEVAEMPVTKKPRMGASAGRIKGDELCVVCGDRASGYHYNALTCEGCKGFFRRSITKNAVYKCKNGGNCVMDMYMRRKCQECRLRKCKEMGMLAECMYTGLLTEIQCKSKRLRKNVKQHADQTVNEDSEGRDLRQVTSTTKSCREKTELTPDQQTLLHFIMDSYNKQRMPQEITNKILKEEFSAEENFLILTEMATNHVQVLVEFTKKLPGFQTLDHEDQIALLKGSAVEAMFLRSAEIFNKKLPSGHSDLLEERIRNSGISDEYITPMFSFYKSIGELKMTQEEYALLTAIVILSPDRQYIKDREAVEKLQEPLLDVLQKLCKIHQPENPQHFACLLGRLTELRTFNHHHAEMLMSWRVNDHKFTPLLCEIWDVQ
Chain of Vitamin D3 receptor (Homo sapiens) (P11473 whole entry, looked up): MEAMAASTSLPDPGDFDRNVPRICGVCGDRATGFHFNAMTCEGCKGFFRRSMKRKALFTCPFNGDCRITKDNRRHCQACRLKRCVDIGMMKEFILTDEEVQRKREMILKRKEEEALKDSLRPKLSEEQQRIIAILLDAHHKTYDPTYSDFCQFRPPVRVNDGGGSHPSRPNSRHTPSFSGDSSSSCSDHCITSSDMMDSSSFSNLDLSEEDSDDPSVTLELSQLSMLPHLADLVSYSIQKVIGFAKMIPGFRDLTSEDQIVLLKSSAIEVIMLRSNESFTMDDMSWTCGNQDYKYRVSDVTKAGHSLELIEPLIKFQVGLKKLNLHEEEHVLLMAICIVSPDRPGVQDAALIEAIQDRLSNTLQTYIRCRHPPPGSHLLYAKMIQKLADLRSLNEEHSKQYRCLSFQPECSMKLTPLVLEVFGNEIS

CC(C)OP(=O)(CP(=O)(OC(C)C)OC(C)C)OC(C)C
not listed: [9] | [10]
inactive: all other assays above

O=[N+]([O-])c1ccc2nc[nH]c2c1
not listed: [8] | [10]
inactive: all other assays above

CC(=O)CC(C)(C)O
not listed: [7] | [10]
inactive: all other assays above

CC(CCl)OP(=O)(OC(C)CCl)OC(C)CCl (stereo not given)
not listed: [10]
inactive: all other assays above

CNC(=O)Oc1ccc2c(c1)[C@]1(C)CCN(C)[C@@H]1N2C
not listed: [10]
inactive: all other assays above

NC(=S)NNC(N)=S
inactive: [1] | [2] | [3] | [4] | [6] | [7]

N#Cc1ccccc1
not listed: [9] | [10]
inactive: all other assays above

CN(C)c1ccc(Cc2ccc(N(C)C)cc2)cc1
inactive: all assays above

COc1ccc(N)c(C)c1
inactive: all assays above

OCc1cccc(Oc2ccccc2)c1
not listed: [9]
inactive: all other assays above

CCO[Si](CCCN)(OCC)OCC
inactive: all assays above

CC(=O)OCc1ccccc1
not listed: [4] | [6]
inactive: all other assays above

C[C@]12CCC(=O)C=C1CC[C@@H]1[C@@H]2[C@@H](O)C[C@@]2(C)[C@H]1CC[C@]2(O)C(=O)CO
not listed: [4] | [6] | [9]
inactive: all other assays above

C=C(C)CNCC
not listed: [4] | [6] | [10]
inactive: all other assays above

CC(=O)Oc1ccc(C)cc1
inactive: [1] | [2] | [3] | [5] | [7]

NCCNCCN
inactive: [1] | [2] | [3] | [5] | [7] | [8]

NCCN1CCNCC1
not listed: [4] | [6]
inactive: all other assays above

N[C@H](Cc1c[nH]c2ccccc12)C(=O)O
not listed: [4] | [6] | [9]
inactive: all other assays above

C=Cc1ccc(C)cc1
not listed: [4] | [6] | [10]
inactive: all other assays above

Cc1ccc(C(C)C)c(O)c1
inactive: [1] | [2] | [3] | [5] | [7] | [8]

C[C@]12CC[C@@H]3c4ccc(O)cc4CC[C@H]3[C@@H]1C[C@@H](O)[C@@H]2O
not listed: [4] | [6]
inactive: all other assays above

CC(=O)CCC=C(C)C
not listed: [4] | [6] | [9]
inactive: all other assays above

O=C(OCC1CCC2OC2C1)C1CCC2OC2C1 (stereo not given)
inactive: [1] | [2] | [3] | [5] | [7] | [10]

Cc1ccc([N+](=O)[O-])cc1S(=O)(=O)O
not listed: [4] | [6]
inactive: all other assays above

CCOCC(=O)O
not listed: [4] | [6] | [9]
inactive: all other assays above

Nc1ccc(Cl)c(N)c1
not listed: [5] | [10]
inactive: all other assays above

CCCCCCC=O
not listed: [4] | [6]
inactive: all other assays above

CN(C)CCOC(=O)COc1ccc(Cl)cc1
not listed: [4] | [6] | [10]
inactive: all other assays above

COc1cc(OC)c(C(=O)CCCN2CCCC2)c(OC)c1
not listed: [4] | [6]
inactive: all other assays above

O=C(O)c1cc2ccccc2cc1O
not listed: [4] | [6] | [9]
inactive: all other assays above
